Data from PubChem BioAssay (NCI).
This is part of a sample that, as a whole, favours compounds with a hit. Of some 83,000 tested, about 20% had one in any assay.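 Activity criterion: percent growth below 10, measured after cells in 96-well plates were exposed to a single compound concentration for 48 hours.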 A number with no mark means an inactive call. The source made the active and inactive calls.

Assays:
Experiment in all cases: NCI-60 one-dose screen, 48 h (100 = growth as untreated, 0 = no growth, -100 = all killed)
SK-MEL-2 melanoma = details: 10 µM unless noted
EKVX NSCLC = details: 10 µM unless noted
SN12C renal = details: 10 µM unless noted
UO-31 renal = details: 10 µM unless noted
TK-10 renal = details: 10 µM unless noted
ACHN renal = details: 10 µM unless noted
CAKI-1 renal = details: 10 µM
A498 renal = details: 10 µM unless noted
CCRF-CEM leukemia = details: 10 µM unless noted
MOLT-4 leukemia = details: 10 µM unless noted
SR leukemia = details: 10 µM unless noted
RPMI-8226 leukemia = details: 10 µM unless noted
OVCAR-8 ovarian = details: 10 µM unless noted
OVCAR-5 ovarian = details: 10 µM unless noted
OVCAR-4 ovarian = details: 10 µM unless noted
IGROV1 ovarian = details: 10 µM unless noted
OVCAR-3 ovarian = details: 10 µM unless noted
HS 578T breast = details: 10 µM unless noted
NCI/ADR-RES ovarian = details: 10 µM unless noted
SK-OV-3 ovarian = details: 10 µM unless noted

Row | SMILES | growth (SK-MEL-2 melanoma) [%] | growth (EKVX NSCLC) | growth (SN12C renal) | growth (UO-31 renal) | growth (TK-10 renal) | growth (ACHN renal) | growth (CAKI-1 renal) | growth (A498 renal) | growth (CCRF-CEM leukemia) | growth (MOLT-4 leukemia) | growth (SR leukemia) | growth (RPMI-8226 leukemia) | growth (OVCAR-8 ovarian) | growth (OVCAR-5 ovarian) | growth (OVCAR-4 ovarian) | growth (IGROV1 ovarian) | growth (OVCAR-3 ovarian) | growth (HS 578T breast) | growth (NCI/ADR-RES ovarian) | growth (SK-OV-3 ovarian) [%]
1 | O=C(NNc1nc2cc(F)c(F)cc2n2cccc12)c1cccnn1 | 19.3 | 7.06% (active) | 15.8% | 13.3% | 39.5% | 10.2% | 11.8% | 14.2% | 7.8% (active) | 7.86% (active) | 11.8% | 9.62% (active) | 19.8% | 42.5% | 4.78% (active) | 14.4% | 7.39% (active) | 29.3% | -0.232% (active) | –
2 | O=c1c2ccccc2nc(COc2ccccc2)n1/N=C/C=C/c1ccccc1 | 94.5 | 86.2% | 87.6% | 89.8% | 106% | 96.8% | 103% | 98.6% | 84.3% | 97.1% | 85.7% | 87.5% | 100% | 98.8% | 90% | 90.2% | 103% | 94.4% | 91.8% | –
3 | COc1ccc(N2C(=O)c3cc(OC)c(OC)cc3NC2SCc2ccccc2)cc1 (stereo not given) | 99.6 | 91.8% | 102% | 88.4% | 129% | 94.3% | 104% | 107% | 105% | 88% | 83.5% | 114% | 103% | 109% | 102% | – | 125% | 125% | 99.7% | –
4 | O=C(NNc1nc2cc(F)c(F)cc2n2cccc12)c1ccncn1 | 29.8 | 12.2% | 26.2% | 20.7% | 27.1% | 14.1% | 17.2% | 46.5% | 7.72% (active) | 8.93% (active) | 14.6% | 16.9% | 17.5% | 39% | 3.66% (active) | 15.7% | 12.7% | 48.2% | 5.95% (active) | –
5 | O=C(NNc1nc2cc(F)cc(F)c2n2cccc12)c1ncccn1 | 23.2 | 11.1% | 15.7% | 16% | 26% | 9.54% (active) | 17.4% | 23.8% | 7.19% (active) | 13% | 13.2% | 12.7% | 16.7% | 40.5% | 20.9% | 14% | 16.3% | 42.8% | -1.21% (active) | –
6 | O=C(N/N=C\c1ccc(Cl)cc1)c1ccc2nc(-c3ccc(Br)cc3)[nH]c2c1 | 82.7 | 0.288% (active) | -14.6% (active) | 15.9% | -26.8% (active) | -12.6% (active) | -17.8% (active) | 65.4% | 26.3% | 11.6% | -8.2% (active) | -8.35% (active) | -14.4% (active) | 36.8% | -44.1% (active) | – | – | 15.6% | 35.7% | 79.1
7 | O=C1c2cc(Br)ccc2-n2c1nc1cc(Br)ccc1c2=O | 73.4 | 59.5% | 76.6% | 62.6% | 149% | 79% | 78.7% | 125% | 71.9% | 67.7% | 65.8% | 75.8% | 78.3% | 90.8% | 64.7% | 59.8% | 47.3% | 96.1% | – | –
8 | O=C(CCCCCCN1CC(=O)N2[C@@H](c3ccc(Cl)c(F)c3)c3[nH]c4ccccc4c3C[C@H]2C1=O)NO | 104 | 87.9% | 83.8% | 75.3% | 107% | 92.1% | 70.8% | 106% | 41.2% | 45.3% | 45.1% | 59.1% | 66.5% | 87.6% | 84.3% | – | 83.6% | 98.4% | 101% | 81.8
9 | N#Cc1c(NC(=O)c2ccccc2C(F)(F)F)sc2c1CCC(=O)C2 | 12.2 | 12.4% | 14.5% | -25.2% (active) | 35.1% | -32.8% (active) | -11.1% (active) | 81.8% | 13% | 11.2% | 20.8% | -2.1% (active) | 16.3% | 8.8% (active) | 2.89% (active) | – | 4.15% (active) | 30.4% | 4.69% (active) | 91.1
10 | O=C(NNc1nc2cc(F)cc(F)c2n2cccc12)c1ccncn1 | 22 | 7.66% (active) | 19.6% | 17.3% | 10% | 11.6% | 16.5% | 22.2% | 5.12% (active) | 4.2% (active) | 4.42% (active) | 9.13% (active) | 12.5% | 40.9% | 4.29% (active) | 15.1% | 8.94% (active) | 34% | 1.44% (active) | –
11 | O=C1CC2(CCOCC2)Oc2ncccc21 | 95.9 | 93.5% | 33.1% | 101% | 60.5% | 36.3% | 94.2% | 99.6% | 0.712% (active) | 13.5% | 15% | 5.53% (active) | 90.9% | 52.6% | 102% | – | -54.4% (active) | 95.2% | 104% | 120
12 | CCOC(=O)c1nn(-c2ccccc2)c(=O)c2c(N)c(C#N)c(-c3cccs3)cc12 | 98.4 | 83.9% | 75.1% | 50.9% | 115% | 54.4% | 62.8% | 102% | 99.5% | 97% | 96% | 74.4% | 54.5% | 88.8% | 36.7% | 64% | 109% | 32.9% | 59.8% | –
13 | Cc1ccc(/C=C/CC(=O)Nc2ccc(C(=O)Nc3ccc(F)cc3N)cc2)cn1 | 60.7 | 63.4% | 73.5% | 58.9% | 34.9% | 80.8% | 57.2% | 38.9% | 23.3% | 45.1% | 46.1% | 19.8% | 48.4% | 55.7% | 62.1% | 65.5% | 79.5% | 56.7% | 90% | –
14 | COc1cc(/C=N/n2cnc3oc(-c4ccccc4)cc3c2=N)cc(CN2CCCC2)c1O | 113 | 97% | -78.8% (active) | 9.45% (active) | 114% | 75.9% | 62.7% | 85.7% | -2.49% (active) | 6.5% (active) | 27.4% | -42.2% (active) | -22.2% (active) | 99% | -49.7% (active) | -62.8% (active) | – | 63.6% | 16.6% | –
15 | ClC(Cl)c1nc(-c2cccs2)n2nc(-c3ccccc3)cc2n1 | 77.6 | -26.8% (active) | 50.6% | -53.7% (active) | -10.8% (active) | -23.5% (active) | -15% (active) | -78.5% (active) | 67.9% | 44% | 58.1% | -25.6% (active) | 12% | -8.51% (active) | 10.7% | – | -37.4% (active) | -21.1% (active) | -20.7% (active) | 20.2
16 | CC(C)(C)OC(=O)N1CCN(S(=O)(=O)/N=C2\NC(=O)NC2=C(Cl)Cl)CC1 | 88.9 | 90.8% | 91.7% | 91.6% | 124% | 99.5% | 98.8% | 83.7% | 29.4% | 89% | 23.6% | 84.7% | 100% | 101% | 100% | 84% | 104% | 72.9% | 99% | –
